PKA kinase inh: inhibitors of human PKA kinase activity, primary screen, biochemical, ATP-depletion luminescence, Kemptide substrate. PKA Kemptide phosphorylation, Kinase-Glo ATP luminescence. inhibition, % at 6 µM. hit rate 0.1% among 65,000;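 active means inhibition above the screen-wide mean inhibition plus 3 SD, cut at about 21% in these data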
ROCK2 inh: inhibitors of human ROCK2 kinase, primary screen, biochemical, high-throughput, luminescence | purified ROCK2, Kinase-Glo ATP depletion luminescence | inhibition, % at 6 µM | hit rate 0.35% among 60,000 | AID 604, 2007;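 active means inhibition above the screen-wide mean inhibition plus 3 SD, cut at about 18% in these data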
MMP-13 inhibitor: human MMP13 inhibitors, primary screen, biochemical, FRET peptide cleavage | Collagenase 3 (Homo sapiens), P45452 | MMP-13 fTHP FRET cleavage, Mca fluorescence | inhibition, % at 4 µM | hit rate 0.07% among 65,000;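 active means inhibition above the mean of compound-free control plate wells plus 3 SD, cut at about 14% in these data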
Ec RNAP inh: E. coli RNAP inhibitors, biochemical; DNA-directed RNA polymerase subunit beta (Escherichia coli (strain K12)), P0A8V2; E. coli RNA polymerase, fluorescence transcription assay; inhibition, %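 (tested at 10 µM)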; hit rate 0.2% among 62,000; AID 559, 2006; in the data active means inhibition above about 20%
Target sequence (P0A8V2 whole entry, looked up): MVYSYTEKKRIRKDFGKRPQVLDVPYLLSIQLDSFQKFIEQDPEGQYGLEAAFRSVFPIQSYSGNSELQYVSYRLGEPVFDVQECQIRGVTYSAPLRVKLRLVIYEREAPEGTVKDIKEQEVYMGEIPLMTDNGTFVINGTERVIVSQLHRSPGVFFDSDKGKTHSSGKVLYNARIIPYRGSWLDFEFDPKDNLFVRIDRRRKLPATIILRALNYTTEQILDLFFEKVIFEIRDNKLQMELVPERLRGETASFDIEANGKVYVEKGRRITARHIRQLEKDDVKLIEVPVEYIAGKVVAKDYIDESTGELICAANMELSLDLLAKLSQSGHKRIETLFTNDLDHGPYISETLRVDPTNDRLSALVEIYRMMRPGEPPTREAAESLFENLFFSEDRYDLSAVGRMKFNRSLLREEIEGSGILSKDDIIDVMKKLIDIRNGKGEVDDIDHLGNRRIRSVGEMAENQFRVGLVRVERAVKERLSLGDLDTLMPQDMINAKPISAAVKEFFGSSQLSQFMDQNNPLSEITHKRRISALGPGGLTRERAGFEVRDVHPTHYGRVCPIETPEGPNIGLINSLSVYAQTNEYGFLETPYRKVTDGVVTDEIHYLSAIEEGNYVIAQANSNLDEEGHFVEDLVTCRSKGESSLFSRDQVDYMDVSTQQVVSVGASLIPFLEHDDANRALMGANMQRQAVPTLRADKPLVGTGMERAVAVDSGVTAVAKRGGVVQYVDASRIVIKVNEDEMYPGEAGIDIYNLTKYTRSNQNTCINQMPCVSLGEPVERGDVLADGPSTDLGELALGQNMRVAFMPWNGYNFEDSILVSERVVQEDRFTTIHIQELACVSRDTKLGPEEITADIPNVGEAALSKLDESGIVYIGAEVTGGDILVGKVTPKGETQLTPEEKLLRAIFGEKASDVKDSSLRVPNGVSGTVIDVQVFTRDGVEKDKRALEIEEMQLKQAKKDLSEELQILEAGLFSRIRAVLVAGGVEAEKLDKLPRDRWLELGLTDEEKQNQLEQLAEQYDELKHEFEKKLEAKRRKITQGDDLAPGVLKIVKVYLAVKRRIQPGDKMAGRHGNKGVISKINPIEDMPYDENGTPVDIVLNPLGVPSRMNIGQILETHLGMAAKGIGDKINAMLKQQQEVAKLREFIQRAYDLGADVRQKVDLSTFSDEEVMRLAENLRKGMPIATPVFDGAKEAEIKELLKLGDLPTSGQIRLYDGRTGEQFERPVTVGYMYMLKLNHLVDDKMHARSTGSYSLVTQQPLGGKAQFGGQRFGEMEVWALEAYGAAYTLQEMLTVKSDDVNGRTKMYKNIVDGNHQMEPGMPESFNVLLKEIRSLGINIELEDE
WNV NS2B-NS3 inh: inhibitors of WNV NS2B-NS3 protease, primary screen, biochemical, fluorogenic substrate. Genome polyprotein (West Nile virus), P06935. fluorogenic substrate Ex360/Em465; hits give low values. z-score (concentration not given with the values). hit rate 0.18% among 65,000. AID 577, 2007; in the data active means z-score below about -3
Hsp90 block: tumor Hsp90 inhibitors, primary screen, cell lysate, fluorescence polarization, NCI-N417 lysate | hit rate 0.35% among 64,000 | Cy3B-geldanamycin FP displacement | inhibition, % at 30 µM;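 active means inhibition above 50%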
Each line names hits and unclear results; the compound was inactive in the other large screens. Only some compounds are listed: those with a hit (about 0.79% of all), similar ones and a draw of the others.

COc1cccc(OCc2nnc(SCC(=O)NCc3ccco3)n2CCc2ccccc2)c1	none
O=C(NCc1ccncc1)c1c(F)c(F)c(F)c(F)c1F	none
O=C1NC(=O)c2cc(NC(=O)C3CCCCC3)ccc21	ROCK2 inh 18
CC1(C)NC(=O)N(CC(O)CN2C(=O)NC(C)(C)C2=O)C1=O	none
C[C@H](NC(=O)/C(C#N)=C/c1ccc(O)c(O)c1)c1ccccc1	Hsp90 block 74.9 (no result: PKA kinase inh, ROCK2 inh, MMP-13 inhibitor, Ec RNAP inh, WNV NS2B-NS3 inh)
Cc1cccc(NC(=O)C2CCCN2C(=O)OCC(C)C)c1C (stereo not drawn)	none
COCC(C)n1c(C)cc(C(=O)COC(=O)c2oc3ccccc3c2C)c1C (stereo not drawn)	none
Cc1ccc(S(=O)(=O)N2CCC(C(=O)N[C@@H](C)C(=O)Nc3ccc4c(c3)OCO4)CC2)cc1	Hsp90 block 65.0
CCc1ccc(O)c(N=Cc2ccccc2O)c1	Ec RNAP inh 27
CCCc1cc(-c2[nH]ncc2-c2ccc3c(c2)OCCCO3)c(O)cc1O	Hsp90 block 77.8
Cc1cccc(NC(=O)c2cc(N3CCOCC3)nc3ccccc23)c1	Ec RNAP inh 20.6
CCn1c(CSc2nccn2C)nc2cc(C(=O)O)ccc21	Hsp90 block 88.8
CCCC(=O)Nc1ccc(NC(=O)Cc2ccccc2)cn1	none (no result: ROCK2 inh)
O=C(NCC1CCCO1)C1CCCN1C(=O)NC1CCCCC1 (stereo not drawn)	none
Nc1cc(N)c(OCC(F)(F)F)cc1OCC(F)(F)F	Hsp90 block 89
CCOc1ccc(NCc2nnc(SCC(=O)Nc3cc(C)on3)n2-c2ccc(OC)cc2)cc1	Ec RNAP inh 25
Oc1cc(O)c2c(c1)O[C@H](c1ccc(O)c(O)c1)[C@@H](O)C2	Hsp90 block 70 (no result: PKA kinase inh, ROCK2 inh, MMP-13 inhibitor, Ec RNAP inh, WNV NS2B-NS3 inh)
O=C1NCCCC2c3cc(O)c4ccccc4c3OC12N1CCCCC1 (stereo not drawn)	Hsp90 block 94.8
Cn1ccnc1SCC(=O)c1cc2ccccc2o1	none (no result: ROCK2 inh, Hsp90 block)
Cc1c(N=c2c(=O)c3ccccc3c2=O)c(=O)n(-c2ccccc2)n1C	Hsp90 block 80.0
CCOC(=O)c1oc2c(O)c(O)ccc2c(=O)c1-c1nncn1-c1ccccc1	Hsp90 block 61
CCn1c(SCc2ccc(C(=O)OC)o2)nnc1-c1c[nH]c2ccccc12	none
Cc1ccc(-n2c(N)c(C(N)=O)sc2=S)c(C)c1	none (no result: ROCK2 inh)
O=S(=O)(O)c1nc2ccccc2n1CCOc1ccccc1	none
CCn1nnc(NC(=O)COc2cc(C)ccc2C(C)C)n1	Hsp90 block 72
O=C1NCCCC2c3c(cc(Br)c(O)c3Br)OC12N1CCOCC1 (stereo not drawn)	none
Cc1ccc(C)c(-n2c(N)c(C(N)=O)sc2=S)c1	Ec RNAP inh 40
CC(C)Oc1ccc(C2CC(=O)NC3=C2C(=O)CCC3)cc1 (stereo not drawn)	Ec RNAP inh 22.5
Cc1cc2c(ccc3[nH]onc32)n1	PKA kinase inh 29, ROCK2 inh 18
COc1cc(/C=C(\C#N)C(=O)c2ccc(O)c(O)c2)cc(I)c1O	Hsp90 block 72.6 (no result: PKA kinase inh, ROCK2 inh, MMP-13 inhibitor, Ec RNAP inh, WNV NS2B-NS3 inh)
CCOc1ccc(C2CC(=O)NC3=C2C(=O)CCC3)cc1Cl (stereo not drawn)	none
CCOc1ccc(S(=O)(=O)Nc2cccc(Cl)c2)cc1	none
COc1ccc2noc3c2c1C(=O)c1ccccc1-3	none
O=C(c1ccco1)N(CCCN1CCOCC1)c1nc(-c2ccc(Cl)cc2)cs1	WNV NS2B-NS3 inh -3.1
CCS(=O)(=O)NCc1ccc2[nH]c3c(c2c1)CCCC3	Hsp90 block 70.8
O=C(c1n[nH]c(=O)c2ccccc12)N1CCN(C2c3ccccc3-c3ccccc32)CC1	Hsp90 block 90
CC1CCN(CCCNC(=O)c2n[nH]c(=O)c3ccccc23)CC1	none
O=c1ccc2ccc(O)c(O)c2o1	Hsp90 block 69.4 (no result: PKA kinase inh, ROCK2 inh, MMP-13 inhibitor, Ec RNAP inh, WNV NS2B-NS3 inh)
Cc1cccc(S(=O)(=O)c2c(N)n(Cc3ccco3)c3nc4ccccc4nc23)c1	none
CCCCOc1ccc(NC(=O)CN2CCN(C(=O)OCC)CC2)cc1	none (no result: ROCK2 inh)
Nc1nc2n(n1)C(c1cccs1)CC(c1ccccc1)N2 (stereo not drawn)	none
CC(C)C(NC(=O)C1CCCCC1)C(=O)Nc1ccncc1 (stereo not drawn)	ROCK2 inh 75.8
CCOC(=O)c1c(C)oc2c1c(C=NCc1ccccn1)c(O)c1ccccc12	none
O=C1C(C2=C(O)c3ccccc3C2=O)=Nc2ccccc21	Hsp90 block 57
CC[N+](CC)(CCO)CCCN1C(=O)C2CC=C(Cl)CC2C1=O (stereo not drawn)	none
CC(=O)c1cc(F)c(N2CCCC2)cc1C	none
COC(=O)CSC1=C(C#N)C(c2ccc(F)cc2)CC(=O)N1 (stereo not drawn)	Ec RNAP inh 20.7
Clc1ccccc1-c1nn2c(-c3ccncc3)nnc2s1	ROCK2 inh 19
Cc1cc(NC(=O)CSc2nc(-c3ccccc3)cs2)no1	ROCK2 inh 18
Cn1c(SCc2ccc(Br)cc2)nnc1-c1ccncc1	PKA kinase inh 25
Cc1c(C(=O)N2CCCCC2)sc(N)c1C#N	ROCK2 inh 25.5
COc1ccc(C2C(C(C)=O)=C(C)N=c3s/c(=C\c4cc(C)n(C)c4C)c(=O)n32)c(OC)c1 (stereo not drawn)	MMP-13 inhibitor 18 (no result: Ec RNAP inh)
CCCCOc1ccc(C(=O)Nc2ccncc2)cc1	none
CC(=O)[C@]1(O)Cc2c(O)c3c(c(O)c2[C@@H](O[C@H]2C[C@H](N)[C@H](O)[C@H](C)O2)C1)C(=O)c1ccccc1C3=O	Hsp90 block 155.7 (no result: PKA kinase inh, ROCK2 inh, MMP-13 inhibitor, Ec RNAP inh, WNV NS2B-NS3 inh)
Cc1cc(C(=O)CN2C(=O)NC3(CCCCC3)C2=O)c(C)n1Cc1ccc2c(c1)OCO2	ROCK2 inh 22
O=C(CN(c1ccc2c(c1)OCCO2)S(=O)(=O)c1ccccc1)NCC1CCCO1 (stereo not drawn)	none
Nc1nc(OCC(F)(F)F)cc(Oc2ccccc2F)n1	none (no result: Ec RNAP inh)
Cc1cc(Nc2ccc(Br)cc2)n2nc(C)nc2n1	none
c1cncc(-c2nc(-c3ccc4c(c3)OCO4)cs2)c1	none (no result: ROCK2 inh)
CCOc1ccc(S(=O)(=O)Nc2cc(Sc3ncn[nH]3)c3oc(=O)sc3c2)cc1	Hsp90 block 53.9
Oc1cc(O)cc(/C=C/c2ccc(O)c(O)c2)c1	Hsp90 block 108.3 (no result: PKA kinase inh, ROCK2 inh, MMP-13 inhibitor, Ec RNAP inh, WNV NS2B-NS3 inh)
CCn1c(=O)cc(C(=O)OC)sc1=Nc1ccc(F)c(F)c1	none
Cc1ccc(N=Cc2cccc(O)c2O)c(C)c1	none
